Values joined by “and” are separate entries in the source; they are usually repeats but may differ in a detail not shown here. Equal values may be shown once. In all, about 150,000 compounds went through this assay and about 6,500 (4.3%) were called active. Roughly 12% stayed inconclusive and do not appear here. Shown is part of a subset that was picked to be rich in actives. Values without a mark were called inactive. Calls follow the shape of the dose curve; as a rule, active = well fitted inhibition curve with a large enough effect (not every such curve was filed as active); inconclusive = small, poorly fitted or top-dose-only effect, or another doubt; inactive = no such curve, though single readings can be large or run the other way.
% is scaled to controls: 0 for no effect and ±100 for the full control effect; potency is read from the fitted curve at half-maximal effect.

Sequence of 15-hydroxyprostaglandin dehydrogenase [NAD(+)] (Homo sapiens) (P15428 whole entry, looked up): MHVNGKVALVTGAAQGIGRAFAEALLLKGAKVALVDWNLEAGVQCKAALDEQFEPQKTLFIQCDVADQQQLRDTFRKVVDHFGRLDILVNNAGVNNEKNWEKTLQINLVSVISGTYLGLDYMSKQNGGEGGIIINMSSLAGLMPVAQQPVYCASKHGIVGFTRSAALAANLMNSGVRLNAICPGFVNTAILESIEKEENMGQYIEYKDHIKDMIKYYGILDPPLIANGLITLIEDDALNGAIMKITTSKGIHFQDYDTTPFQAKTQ

This assay has as its target 15-hydroxyprostaglandin dehydrogenase [NAD(+)] (Homo sapiens) (UniProt P15428). Put plainly: qHTS Assay for Inhibitors of HPGD (15-Hydroxyprostaglandin Dehydrogenase). Conditions: purified HPGD, NADH fluorescence kinetic, PGE2 substrate; activity change, negative = inhibition: active compounds read low. The text has this: Human 15-Hydroxyprostaglandin dehydrogenase (HPGD) catalyzes the inactivation of prostaglandin E2, and plays a major role in cancer biology by antagonizing the oncogenic potential of cyclooxygenase type 2 (COX2). Assays are available, based on absorbance/fluorescence increase of NADH with the substrate 15-OH prostaglandin E2. References 1. Myung SJ, Rerko RM, Yan M, Platzer P, Guda K, Dotson A, Lawrence E, Dannenberg AJ, Lovgren AK, Luo G, Pretlow TP, Newman RA, Willis J, Dawson D, Markowitz SD. 15-Hydroxyprostaglandin dehydrogenase is an in vivo suppressor of colon tumorigenesis. […] 2. Yan M, Rerko RM, Platzer P, Dawson D, Willis J, Tong M, Lawrence E, Lutterbaugh J, Lu S, Willson JK, Luo G, Hensold J, Tai HH, Wilson K, Markowitz SD. 15-Hydroxyprostaglandin dehydrogenase, a COX-2 oncogene antagonist, is a TGF-beta-induced suppressor of human gastrointestinal cancers. Proc Natl Acad Sci U S A. 2004 Dec 14;101(50):17468-73. 3. Yang L, Amann JM, Kikuchi T, Porta R, Guix M, Gonzalez A, Park KH, Billheimer D, Arteaga CL, Tai HH, Dubois R, Carbone DP, Johnson DH. Inhibition of Epidermal Growth Factor Receptor Signaling Elevates 15-Hydroxyprostaglandin Dehydrogenase in Non-Small-Cell Lung Cancer. Cancer Res. 2007 Jun 15;67(12):5587-5593. Inhibition of HPGD activity was screened by utilizing prostaglandin as an electron donor and NAD+ as an electron acceptor/cofactor. An increase in the fluorescence intensity due to conversion of NAD+ to NADH was used to measure the enzyme activity. NIH Chemical Genomics Center [NCGC] Structural Genomics Consortium [SGC]
Buffer: 50 mM Tris-HCl, 0.01% Tween 20, pH 8. Enzyme Buffer: 50 mM Tris-HCl, 0.5 mM NAD+ and 0.01% Tween 20, pH 8. Reagents/Controls: Buffer in columns 3 and 4 as negative control (no enzyme). Substrate/cofactor solution: 1 mM NAD+ and 30 uM prostaglandin (Sigma, prostaglandin E2, # P5640) final concentrations dispensed throughout the plate. Enzyme: 20 nM HPGD final concentration in columns 1, 2, 5-48. Column 1 and 2 is neutral (100% activity). A titration of control inhibitor GW5074 (G6416 Sigma-Aldrich, St. Louis, MO) top concentration 10 mM in DMSO, then 1:2 dilution for a total of 16 concentrations in duplicate) was pin-transferred into column 2. Assay Steps: Three uL of enzyme were dispensed to 1536-well Greiner black solid bottom plates. Compounds and control inhibitor (23 nL) were transferred via Kalypsys PinTool. The plates were incubated for 15 min at room temperature, and then 1 uL of substrate/cofactor solution was added to start the reaction. The plates were immediately transferred to and read 5 times every 30 seconds on ViewLux High-throughput CCD imager (Perkin-Elmer) using 360 nm excitation and 450 nm emission fluorescence protocol. The fluorescence intensity difference between the last and the first time points was used to compute reaction progress.
On to `O=C(Nc1nc2ccccc2s1)c1ccc2c(c1)OCO2`, for which the activity change, negative = inhibition was -20.6%.

As for `COc1ccccc1-n1cnc2cc(NS(=O)(=O)c3ccccc3)ccc21`, the Potency is 14.1 µM (active). `CSc1nc(-c2ccco2)nn1C(=O)CCc1ccccc1`: the activity change, negative = inhibition is -14%. As to `OC[C@H]1O[C@@H](n2cnc3c(NC4CCCC4)ncnc32)[C@H](O)[C@H]1O`, the activity change, negative = inhibition is -4.78%. Consider `COC(=O)Cc1ccc(OCC(=O)Nc2ccc(OC(F)(F)F)cc2)cc1`, for which the activity change, negative = inhibition is -9.9%. Regarding `COc1ccc(C(=O)c2c(C)oc3cc([N+](=O)[O-])c(O)c([N+](=O)[O-])c23)cc1`, the Potency was 14.1 µM (active). For `CCS(=O)(=O)n1nc(-c2ccccc2)nc1SCc1ccccc1`, the Potency is 14.1 µM (active). As for `CC(Cc1cccs1)NC(=O)NC1CCCCC1` (stereo unspecified), the activity change, negative = inhibition was -17.9%.

For the compound `O=C(Nc1cccc([N+](=O)[O-])c1)c1ccc2c(c1)OCO2`, the activity change, negative = inhibition was -1.46%. Turning to `Cc1cc(C(=O)N/N=C/c2ccc(O)c([N+](=O)[O-])c2)c(C)n1-c1ccc(F)cc1`, the activity change, negative = inhibition was -20.1%.

As for `COC(=O)C(NC(=O)c1ccc(OC)cc1)(Nc1ncc(S(=O)(=O)c2ccc([N+](=O)[O-])cc2)s1)C(F)(F)F` (stereo unspecified), the Potency is 15.8 µM (active). Consider `O=[N+]([O-])c1cccc(S(=O)(=O)N2CCCCCC2)c1`, for which the activity change, negative = inhibition was -12%. Same read-out and setting: as for `COc1cccc(/C=N\NC(=O)C2=NNC(=O)C2C)c1O` (stereo unspecified), the figure is -11.9%; as for `CCc1nnc(NS(=O)(=O)c2ccc(NS(=O)(=O)c3ccccc3)cc2)s1`, 2.28%; as for `O=C1OC(OC(=O)c2ccccc2Br)C(N2CCOCC2)=C1Cl` (stereo unspecified), -15.3%.

Regarding `O=C(Cc1cccs1)Nc1cccc(-c2nc3ccccc3[nH]2)c1`, the activity change, negative = inhibition is -8.46%.

Turning to `Cn1c(CNC(=O)c2ccccc2F)nnc1SCc1ccc(F)cc1`, the activity change, negative = inhibition was -8.88%. With `CCOC(=O)c1nc(-c2ccc3c(c2)OCO3)[nH]c1C`, the activity change, negative = inhibition was -11.1%. Consider `C=CCNC(=O)CSc1nc2sc(C)c(C)c2c(=O)[nH]1`, for which the Potency is 14.1 µM (active). For `COC(=O)c1cc(C(=O)OC)cc(N2C(=O)CC(N3CCN(c4ccccc4)CC3)C2=O)c1` (stereo unspecified), the activity change, negative = inhibition is -19.8%. The same measure, in the same setting: next, `COc1cc(NS(=O)(=O)c2ccc(N=Cc3c(C)[nH]n(-c4ccccc4)c3=O)cc2)nc(OC)n1`: -14.8%; `O=C(CSc1nc(-c2ccccc2)cs1)Nc1cccc([N+](=O)[O-])c1`: -24.6%. `Cn1cnc([N+](=O)[O-])c1Sc1ccccc1`: the Potency was 15.8 µM (active). Take `C=CCNC(=O)/C(=C\c1cccc([N+](=O)[O-])c1)NC(=O)c1ccccc1`: the activity change, negative = inhibition is -14.6%. On to `O=C(CSCC(=O)Nc1cccc([N+](=O)[O-])c1)Nc1ccccc1`, for which the activity change, negative = inhibition is -9.37%. As for `C=CC1=C2C=C(C3CC3)N(C(CO)CO)C=C2C(=O)C(C)(OC(=O)c2ccco2)C1=O` (stereo unspecified), the activity change, negative = inhibition is -2.61%. In the case of `COC(=O)C(C(=O)OC)C1c2ccccc2C=C(C2CC2)N1C(=O)OC` (stereo unspecified), the activity change, negative = inhibition is -11% and -4.45%. The same measure, in the same setting: next, `CCOc1cc(CNCc2ccccn2)ccc1OCC(=O)NC(C)(C)C`: -9.37%.

`CCn1c(=N)n(CC(=O)c2cccc(OC)c2)c2ccccc21`: the Potency is 35.5 µM (active). Take `N#Cc1ccccc1NC(=O)c1cccc(COc2ccc(Cl)cc2Cl)c1`: the activity change, negative = inhibition was -14.4%. `CC1CCN(C(=O)c2cc3nc(C4CC4)cc(C(F)(F)F)n3n2)CC1`: the Potency is 1.26 µM (active). For `O=C1c2cccc3cc(Br)cc(c23)C(=O)N1Nc1ccccc1`, the activity change, negative = inhibition was -5.3%. For `O=C(Nc1ccc(CSc2ccccc2)cc1)c1ccc(CN2CCOCC2)cc1`, the activity change, negative = inhibition is -8.57%. Turning to `C(=N/Nc1cc(N2CCOCC2)nc(N2CCOCC2)n1)/c1ccccc1`, the activity change, negative = inhibition was -6.61%. In the case of `COc1cc(CC(=O)NCc2cccs2)cc(OC)c1OC`, the activity change, negative = inhibition was -17%. Consider `COc1ccc(S(=O)(=O)N2CCCCC2)cc1Br`, for which the activity change, negative = inhibition is -1.54%.

On to `COc1ccc(NC(=O)c2nc(-n3nc(C)cc3C)ccc2Cl)cc1Cl`, for which the activity change, negative = inhibition was -17.4%. In the case of `Cc1ccccc1NC(=O)CSC1=NCCN1`, the activity change, negative = inhibition was -5.67%. Still for that read-out and setting: next, `CC1(C)CC(CCC(=O)Nc2ccccc2Cl)C(=O)O1` (stereo unspecified): -12.3%; `C=CCn1c(SCC(=O)Nc2nc3ccccc3s2)nnc1-c1ccccc1O`: -10.2%; `Cc1cc(Cl)ccc1NC(=S)N1CCC(C(N)=O)(N2CCCCC2)CC1`: -9.28%.

As to `COc1ccccc1-c1nnc(NC(=O)c2cccc(N3C(=O)CCC3=O)c2)o1`, the activity change, negative = inhibition is -9.42%. For the compound `COC(=O)C1=NNC2(c3ccc(C)cc3)C(=O)N(c3cccc(C)c3C)C(=O)C12` (stereo unspecified), the activity change, negative = inhibition is -7.55%. In the case of `Cc1nc2nc(SCC(=O)NCc3ccco3)nn2c(C)c1Cc1ccccc1`, the Potency was 22.4 µM (active).

In the case of `O=C(/C=C/c1ccc(F)cc1)Nc1cccc(S(=O)(=O)Nc2cccc(C(F)(F)F)c2)c1`, the activity change, negative = inhibition is -7.72%. As for `O=C(COc1nc2ccccc2nc1N1CCOCC1)NCC(F)(F)F`, the activity change, negative = inhibition was -9.54%.

The values above are taken from PubChem BioAssay AID894 (National Center for Advancing Translational Sciences (NCATS), 2007).
